Pf growth 48h = Primary qHTS for delayed death inhibitors of the malarial parasite plastid, 48 hour incubation; P. falciparum luciferase growth in erythrocytes, 48 h; AID 504832, 2011; 310,000 compounds, 5.9% hits; Potency, µM (titrated, usually from 28.7 µM), for inactives: at the top dose activity change, negative = inhibition, actives largely listed as inhibitors; also: potency is read from the fitted curve at half-maximal effect; % is scaled to controls: 0 for no effect and ±100 for the full control effect
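First compound was added to culture medium, then infected red cells at 0.1% parasitemia and 2% hematocrit (final). After incubation at 37 C under 5% CO2, luciferase detection reagent was dispensed and light output recorded.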
Shiga inhibitor = A qHTS for Small Molecule Inhibitors of Shiga Toxin | Vero cells, Shiga toxin protein synthesis inhibition reporter | inhibition, % at 38.7 µM | 290,000 compounds, 9.2% hits; in the data active = inhibition mostly above about 28%, no sharp cut-off; inactive = mostly below about 43%; also: 0% is about no effect
CHX counter = Cycloheximide Counterscreen for Small Molecule Inhibitors of Shiga Toxin; max response, %; 300,000 compounds, 12% hits; AID 2314, 2010; cell reporter, cycloheximide protein synthesis inhibition counterscreen; in the data active = max response mostly above about 13%, no sharp cut-off; inactive = mostly below about 14%; also: read at 38.3 µM for the half of the compounds with a filed dose; 0% is about no effect
LmPK inh = qHTS Assay for Inhibitors of Leishmania Mexicana Pyruvate Kinase (LmPK). Q27686. purified LmPK, Kinase-Glo ATP luminescence, 1 h. Potency, µM (series often up to 57.5 µM), inactives show at the top dose activity change, negative = inhibition, hits mostly inhibitors. 290,000 compounds, 0.37% hits. AID 1721, 2009; also: potency is read from the fitted curve at half-maximal effect; % is scaled to controls: 0 for no effect and ±100 for the full control effect
Target sequence (Q27686 whole entry, looked up): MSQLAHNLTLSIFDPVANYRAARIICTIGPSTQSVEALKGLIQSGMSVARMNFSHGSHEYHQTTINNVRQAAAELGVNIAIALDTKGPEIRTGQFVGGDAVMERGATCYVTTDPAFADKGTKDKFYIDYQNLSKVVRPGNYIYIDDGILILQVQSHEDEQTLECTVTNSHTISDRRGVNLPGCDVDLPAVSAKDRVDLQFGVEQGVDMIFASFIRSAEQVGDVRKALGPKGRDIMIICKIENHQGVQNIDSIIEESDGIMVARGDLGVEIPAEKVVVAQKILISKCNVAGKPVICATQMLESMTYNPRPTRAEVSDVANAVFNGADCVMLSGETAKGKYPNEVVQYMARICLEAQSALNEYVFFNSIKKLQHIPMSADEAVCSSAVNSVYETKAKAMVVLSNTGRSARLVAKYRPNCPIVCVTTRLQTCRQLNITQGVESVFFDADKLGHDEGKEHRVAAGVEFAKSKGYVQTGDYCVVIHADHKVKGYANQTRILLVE
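qHTS format; LmPK 0.1 nM; substrates PEP 0.5 mM and ADP 0.1 mM. One-hour room-temperature incubation, then coupled luciferase luminescence; 0.5 nM enzyme wells mark activation.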
Pf growth 96h = Primary qHTS for delayed death inhibitors of the malarial parasite plastid, 96 hour incubation. Potency, µM (highest dose often 28.7 µM), for the others: top-dose activity change, negative = inhibition, usual class: inhibitors. P. falciparum luciferase reporter growth, 96 h. 320,000 compounds, 6.9% hits; also: potency is read from the fitted curve at half-maximal effect; % is scaled to controls: 0 for no effect and ±100 for the full control effect
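Delayed-death screen, second-generation endpoint: infected erythrocytes, 2% hematocrit, 0.05% parasitemia final; 96 hours at 37 C, 5% CO2; luciferase detection reagent; luminescence decrease equals reduced growth.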
Starred values were filed as active, the others as inactive; i = inactive; ? = inconclusive; · = not tested or not shown; + = active, no number. In the library only some 22% were active in any assay of this set; here they are far more common. Unless noted, calls follow the shape of the dose curve; as a rule, active = well fitted inhibition curve with a large enough effect; inconclusive = small, poorly fitted or top-dose-only effect, or another doubt; inactive = no such curve, though single readings can be large or run the other way.

SMILES	Pf growth 48h	Shiga inhibitor	CHX counter	LmPK inh	Pf growth 96h
COc1ccc(NC(=O)CSc2nc3c(c(=O)n2-c2ccc(F)cc2)SCC3)cc1	-22%	1	-1	6%	10µM*
COc1ccc(N(CC(=O)NCc2ccc(Cl)cc2)S(=O)(=O)c2c(C)noc2C)cc1	?	-2	-4	10%	8.3µM*
N#C/C(=C\c1c(Oc2ccccc2F)nc2ccccn2c1=O)C(=O)NC1CCS(=O)(=O)C1 (stereo not drawn)	?	3	-1	3%	9.3µM*
Cc1ccc(OCC(=O)Nc2ccc(N3CCN(C(=O)c4ccco4)CC3)cc2)cc1	?	6	2	5%	5.2µM*
Cc1cccc(-n2ncc3c(NCc4ccccc4)ncnc32)c1	47%	+	29*	1%	-4%
CCOC(=O)c1cc(-c2ccccc2)sc1NC(=O)CC(C)C	?	-15	-5	-1%	7.4µM*
CCOC(=O)C1CCN(C(=O)CSc2c3c(nc4ccccc24)CCC3)CC1	0%	-4	-5	-2%	21%
COc1ccc(NC(=O)CSc2ccc(C)cc2)cc1	227%	81*	33*	1%	-22%
CCOC(=O)c1cc(-c2ccc(OC)cc2)nn1-c1ccccc1C(=O)O	1%	14	-1	-2%	26%
c1ccc(CNc2ncnc3c2cnn3-c2ccccc2)cc1	58%	45	13*	7%	2%
CN1CCN(c2ccc(-c3cccc(NC(=O)COc4ccc(Cl)cc4Cl)c3)nn2)CC1	-86%	·	·	·	-2%
COC(=O)CSc1nc(C)c2c(n1)CCCC2	8%	33	19	-5%	30%
O=C(NC1CCCCC1)c1ccc(COCC(F)(F)F)o1	0%	-13	10	1%	0%
CC1(C)CN=C(NCc2ccccc2Cl)S1	?	55*	17*	2%	-26%
CCCn1ncc(CN2CCN(Cc3ccsc3)C(CCO)C2)c1C (stereo not drawn)	17%	-12	-1	1%	-10%
Cc1cc2c(cc1C)C(c1ccsc1)CC(=O)N2 (stereo not drawn)	95%	-9	1	-24%	4.7µM*
COCCNC(=O)CCCCCNS(=O)(=O)c1ccc(C)cc1	2%	16	-3	0%	0%
CCCc1cc(=O)[nH]c(SCC(=O)Nc2nc3ccc(OCC)cc3s2)n1	20%	52*	14*	10%	22%
CCOC(=O)C1CCN(c2c(NCc3ccc(C(=O)NC4CCCC4)cc3)c(=O)c2=O)CC1	·	-16	-1	4%	?
CCCN(CC1CC1)C(=O)CSc1nnc(-c2cc(-c3cccs3)nc3ccccc23)o1	·	11	-1	1%	-4%
Cc1cc(NC(=O)CN2C(=O)NC(C)(c3ccccc3)C2=O)no1 (stereo not drawn)	-1%	-18	-4	0%	·
C#CCOCCOCCOCCNc1nc(N2CCOCC2)nc(N2CCN(C(=O)[C@H](Cc3cc4ccccc4[nH]3)n3cc([C@@H](N)CC(C)C)nn3)CC2)n1	2.3µM*	-14	1	3%	4.1µM*
CCOC(=O)CNC(=O)CSc1ncnc2c1cnn2-c1ccccc1	13%	-6	9	-4%	-3%
O=C(c1ccc(Cl)cc1Cl)n1nnc2ccccc21	·	-3	2	·	·
CCc1ccc2occ(CC(=O)Nc3ccc(OC)c(Cl)c3)c2c1	·	37*	13	·	·
SMILES	Pf growth 48h	Shiga inhibitor	CHX counter	LmPK inh	Pf growth 96h
COc1ccccc1N(C)S(=O)(=O)c1ccc(C(=O)NC(C)c2ccccc2)cc1 (stereo not drawn)	?	-2	-1	-1%	?
COCCN(C(=O)Nc1ccc(OC)cc1)c1nc2ccccc2s1	8%	42*	18*	2%	37%
N=C(N)SCCN=C(N)N	·	-8	0	·	·
CC(=O)Nc1ccc(NC(=O)CC2(CC(=O)N3CCOCC3)CCCC2)cc1	-4%	·	·	·	-18%
c1ccc(N2CCN(c3ccccc3)C2c2cccs2)cc1	-16%	94*	30*	4%	·
O=C(CN(C1CCCCC1)S(=O)(=O)c1ccc(Cl)cc1)NCc1cccnc1	?	-7	-2	3%	-3%
COC(=O)CCC(=O)c1oc2ccccc2c1N	85%	89*	42*	-1%	?
CCOC(=O)CSc1nc2cc3c(cc2cc1C#N)OCO3	207%	182*	27	-6%	39%
Cc1ccc[n+](CC(=O)Nc2cc(C(F)(F)F)ccc2N2CCOCC2)c1	2.1µM*	-4	-1	0%	?
Cc1occc1C(=O)Nc1ccc2c(c1)CCC2	112%	103*	48*	13µM*	25%
Nc1[nH]c(=O)[nH]c(=O)c1N=Nc1ccccc1Cl	-6%	14	17	2%	41%
Cc1ccc(C)c(Oc2cc(NN3CCCCC3)c([N+](=O)[O-])cc2[N+](=O)[O-])c1	12%	-5	-4	-2%	53%
CC(C)Oc1ccc(Nc2ncnc3ccccc23)cc1	15%	82	45*	-8%	?
CCOC(=O)c1nn(-c2ccc(OCC)cc2)c2nc(-c3ccco3)c(C#N)c(=O)n12	12µM*	-9	-3	3%	?
O=C(NCCCn1ccnc1)Nc1ccc2c(c1)OCO2	58%	76*	39*	-1%	48%
O=S(=O)(c1ccc2c(c1)CCCN2)N1CCCC1	-16%	·	·	·	-11%
NC(=O)c1ccc(/C=N/O)nc1	3%	17	-3	2%	-25%
CCCCC(=O)NC(=O)NC(c1ccccc1)c1ccccc1	?	8	1	-5%	?
CN1C(=O)c2cccc(NC(=O)Cc3ccccc3)c2C1=O	·	-16	-4	0%	21%
CCC(Oc1ccc(F)cc1)C(=O)N1CCCCCCC1 (stereo not drawn)	1%	-4	-2	-2%	0%
O=C(O)c1ccccc1-c1ccccc1C(=O)NCc1ccccc1Cl	29%	-6	-1	-6%	0%
O=C(Cn1cnc([N+](=O)[O-])n1)c1ccccc1	27%	22	-3	-3%	?
CC1CCN(C(=O)CSc2nc(C(C)C)nc3c2c(=O)n(C)c(=O)n3C)CC1	?	9	-1	-10%	?
O=[N+]([O-])c1ccc2cn[nH]c2c1	17%	-10	-2	-3%	29%
O=C(NC1CCCCC1)c1noc2c1CCCCC2	125%	72*	39*	-14%	61%
COc1ccc(C(C(=O)Nc2ccc3c(c2)OCO3)N(C)C(=O)Cc2c[nH]c3ccccc23)cc1 (stereo not drawn)	?	-2	-2	5%	?
O=C(CSc1nnnn1C1CCCCC1)Nc1nc2c(s1)CCCC2	?	16	12	1%	-17%
